From PubChem BioAssay (NCATS) come the findings set out here.

Assay [1] has as its system Zika virus NS2B-NS3 protease (linked construct). Put plainly: Primary screen NINDS Rhodamine qHTS for Zika virus inhibitors (AID 1347160). For activity change, negative = inhibition: % is set by controls: 0 for no effect and ±100 for the full control effect. Note: nearly all actives have a fitted effect of over 55% in size. Note: potency is the fitted concentration of half-maximal effect. Summed up: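 Kinetic fluorescence (Ex 480 nm, Em 540 nm) over 15 min with 1.5 microM Rhodamine110 peptide and 25 nM linked protease.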
(qHTS replaces the single test concentration by a dilution series.)

Assay [2] in a line: UWB1.289 Cancer Cell Toxicity qHTS against the NCATS CANVASS Library (AID 1347347). Note: nearly all actives have a fitted effect of over 60% in size. Note: potency is the fitted concentration of half-maximal effect. Summed up:
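Viability was assessed by adding CellTiter-Glo reagent to treated cultures and reading luminescence after 15min at room temperature. Treatment lasted 72 h at 37 degrees C/5% CO2, using an 11-point series on 1000 cells/well.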

Assay [3] is described as follows: qHTS for Inflammasome Signaling Inhibitors: IL-1-beta AlphaLISA screen against the NCATS CANVASS Library (AID 1347379).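 For activity change, negative = inhibition: % is set by controls: 0 for no effect and ±100 for the full control effect; lower signal means less IL-1B release which is the wanted effect.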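 Note: human THP-1 cells primed with LPS then triggered with ATP; secreted IL-1B measured as AlphaLISA emission at 615 nm.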 Note: potency is the fitted concentration of half-maximal effect. Summed up: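 THP-1 cells pretreated 1 hr with compound (up to 57.5 uM final), then stimulated with LPS (250 ng/mL final) and ATP (1.25 mM final). Secreted IL-1B measured by AlphaLISA after 16 hr; glyburide as positive control.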
Assay [4] is described as follows: Secretion counterscreen for inhibitors of the SERCaMP assay screened against the NCATS CANVASS Library (AID 1347390). For activity change, negative = inhibition: % is set by controls: 0 for no effect and ±100 for the full control effect.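 Note: light from luciferase secreted into medium read as a measure of general secretion.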 Note: potency is the fitted concentration of half-maximal effect. Summed up: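 SH-SY5Y cells expressing constitutively secreted GLuc, 1000 cells/well, attached 4 h at 37C, then exposed to compounds (0.001 - 77 uM, 11-pnt series) for 20 h. Coelenterazine added; luminescence read to flag secretory-pathway interferers.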

Assay [5] is described as follows: HEK-293 Cancer Cell Toxicity qHTS against the NCATS CANVASS Library (AID 1347355). Note: nearly all actives have a fitted effect of over 65% in size. Note: potency is the fitted concentration of half-maximal effect. The method in brief: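 Cells at 1000/well were given compound 4 h after plating in an 11-point series. Viability was read by CellTiter-Glo luminescence after 72 h at 37 degrees C.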
Assay [6] can be described thus: KB-8-5-11 Cancer Cell Toxicity qHTS against the NCATS CANVASS Library (AID 1347364). Note: % is set by controls: 0 for no effect and ±100 for the full control effect; nearly all actives have a fitted effect of over 75% in size. The method in brief:
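KB-8-5-11 cells, 500/well in DMEM + 10% FBS, given compounds in an 11-point series. Incubated 72 h at 37 °C. Viability by CellTiter-Glo luminescence. Confirmation also run with 1 uM tariquidar.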

Assay [7] can be described thus: qHTS for Antimalaria activity screened against the NCATS CANVASS Library (AID 1347380).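 For activity change, negative = inhibition: Plasmodium falciparum strain Dd2 asexual parasites grown in red blood cells.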 Note: nearly all actives have a fitted effect of over 40% in size. Note: potency is the fitted concentration of half-maximal effect. Summed up:
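Red blood cells infected with P. falciparum Dd2 (2.5% hematocrit final, 0.3% parasitemia) were exposed to compounds in an 11-point qHTS series for 72 hr at 37C under 5% O2 and 5% CO2. Lysis buffer with SYBR Green was then added for 18 hr, and fluorescence was read at 485/535 nm.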

A short description of assay [8]: qHTS for activators of Nrf2/ARE signaling pathway screened against the NCATS CANVASS Library (AID 1347391). Note: nearly all actives have a fitted effect of over 60% in size. Note: potency is the fitted concentration of half-maximal effect. Summed up: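 ARE-bla HepG2 beta-lactamase reporter cells exposed to compounds for 16 h at 37C; CCF4 substrate 2 h, fluorescence at ex 405 nm, em 460/530 nm. Viability by CellTiter-Glo luminescence.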
Assay [9] is described as follows: qHTS for inhibitors of Wild type Zika virus screened against the NCATS CANVASS Library (AID 1347396).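 Note: ATP luminescence of surviving cells so rescue from viral cell killing; % is set by controls: 0 for no effect and ±100 for the full control effect.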 The method in brief: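 Protection against wild-type Zika cytopathic effect is measured in African green monkey Vero 766 cells exposed to an 11-point compound series. Surviving cells are quantified by CellTiter Glo luminescence after 72 h.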
Assay [10] is described as follows: Confirmation and Secondary Assay for Modulators of Hemoglobin Beta Chain Splicing at IVS2 654 locus (AID 910).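 Note: HeLa cells stably carrying EGFP split by mutant beta-globin IVS2-654 intron; per-well total GFP intensity by laser scanning cytometry after 2-day treatment; % of control where 0% means no effect.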 Summed up: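 Readout: per-well total peak green fluorescence (488 nm ex, 500–520 nm em) from objects 5–250 µm, reflecting correct splicing of an EGFP-654 reporter. Compounds were applied for 2 days at 37 °C to overnight-plated HeLa EGFP-654 cells; controls were DMSO and 500 nM IVS2-654 PNA.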

Assay [11] is described as follows: Confirmation and Secondary Assay for Modulators of Hemoglobin Beta Chain Splicing at IVS2 705 locus (AID 930).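 Note: HeLa cells stably expressing the EGFP-705 splicing reporter; GFP fluorescence per well restored by corrected splicing of the IVS2-705 intron in EGFP; % of control where 0% means no effect.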 Summed up: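 Per-well GFP, captured at 1 x 8 µm resolution with 488 nm excitation, served as the read-out for HeLa EGFP-705 cells incubated 2 days with test compound versus DMSO.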
Assay [12] in a line: qHTS for Hypoxia signaling pathway (HIF-1) antagonists against the NCATS CANVASS Library (AID 1347374).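 For activity change, negative = inhibition: HRE-bla ME-180 cells stimulated with cobalt chloride to stabilize HIF-1alpha; % is set by controls: 0 for no effect and ±100 for the full control effect.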 Note: nearly all actives have a fitted effect of over 60% in size. Note: potency is the fitted concentration of half-maximal effect. Summed up: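 HRE-bla ME-180 cells in medium with 0.5% dialyzed FBS received compounds (11-point series) plus CoCl2 (60 uM addition stock) for 17 hrs at 37C. Beta-lactamase activity read with CCF4 (405 nm ex, 460/530 nm em); CellTiter-Glo viability measured in same wells.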

A short description of assay [13]: Primary qHTS for inhibitors of nuclear receptor binding SET domain protein 2 (NSD2) in an isogenic RCH-ACV NSD2 p.E1099K mutant (9B) (AID 1645876). Note: potency is the fitted concentration of half-maximal effect; nearly all actives have a fitted effect of over 70% in size.
The target of assay [14] is Glutathione peroxidase 1 (Homo sapiens) (UniProt P07203). Put plainly: Primary qHTS Assay for Inhibitors of Recombinant Selenoprotein Glutathione Peroxidase 1 (GPX1) (AID 1845191). Note: % is set by controls: 0 for no effect and ±100 for the full control effect; nearly all actives have a fitted effect of over 65% in size. The method in brief: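 10 nM GPX1 + cpd, 30 min RT; start w/ 1 mM GSH, 0.5 mM cumene hydroperoxide, 0.5 mM NADPH, 100 nM GR, 0.01% BSA; buffer 50 mM Tris-HCl pH 7.5, 2 mM EDTA, 150 mM NaCl; Fl 340/450, 0 & 15 min.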

Assay [15] is described as follows: qHTS assay to identify inhibitors of the type 1 interferon - major histocompatibility complex class I in skeletal muscle: Counter screen cell viability and HiBit confirmation (AID 1347412). Note: % is set by controls: 0 for no effect and ±100 for the full control effect; nearly all actives have a fitted effect of over 60% in size. The note with it: iHSKM muscle cells + IFN-b, HiBiT or CellTiter-Glo, 24 h, at 45.9 µM (top of the series). The method in brief:
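HLA-B*08:01–HiBiT knock-in immortalized human myoblasts (C25cl48) stimulated with 4.0 ng/ml human IFN-beta and dosed with compound in a 12-point 1:3 titration (top final 46 uM). After 24 hrs at 37 C, HiBiT lytic luminescence or CellTiter Glo ATP read out.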

A number with no mark means an inactive call. Results filed as inconclusive are left out. The source made the active and inactive calls. Calls come from the whole dose curve; as a rule, active = well fitted curve in the direction sought with a large enough effect; inconclusive = small, poorly fitted or top-dose-only effect, or another doubt; inactive = no such curve, though single readings can be large; an effect the other way counts as inactive or inconclusive.

Chain of Glutathione peroxidase 1 (Homo sapiens) (P07203 whole entry, looked up): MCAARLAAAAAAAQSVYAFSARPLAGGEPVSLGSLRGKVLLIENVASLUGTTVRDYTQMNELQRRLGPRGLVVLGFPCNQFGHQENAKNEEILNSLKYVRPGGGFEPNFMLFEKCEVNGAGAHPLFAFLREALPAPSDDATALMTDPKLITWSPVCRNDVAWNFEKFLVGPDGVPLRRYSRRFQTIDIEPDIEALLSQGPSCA

As for `O=C(OC[C@H]1O[C@@H](OC(=O)c2cc(O)c(O)c(O)c2)[C@H](OC(=O)c2cc(O)c(O)c(O)c2)[C@@H](OC(=O)c2cc(O)c(O)c(O)c2)[C@@H]1OC(=O)c1cc(O)c(O)c(O)c1)c1cc(O)c(O)c(O)c1`, the Potency is 0.877 µM (active) in [1] and 18.8 µM (active) in assay [2]. The Potency entry in assay [3] and in assay [4] was “inactive” each time.
As to `C/C(=C\[C@H](C)C(=O)CCCC1CC(=O)NC(=O)C1)[C@@H]1OC(=O)/C=C/CC/C=C/[C@H](O)[C@@H](O)[C@@H]1C`, the Potency is 49.3 µM (active) in assay [1]; 0.662 µM (active) in assay [5]; 6.11 µM (active) in [3]; 5.29 µM (active) in assay [7]; 2.72 µM (active) in assay [4]. Further, the Potency result in assay [6] and in assay [8] was “inactive” in each case. In assay [9], the call was inactive.
As to `O=C1CC(c2ccc(O)cc2)Oc2cc(O)cc(O)c21` (stereo not drawn), the compound was classed as inactive in assay [10] and in assay [11]. The Potency result in [2], in assay [5] and in assay [3] was “inactive” each time.
Turning to `C/C=C1/CN2C3CC1C1C=CC(=O)N4c5ccccc5[C@@]3(C[C@@H]2C2=C[C@H]3C5CC6N(CC[C@@]67c6ccccc6N(C2=O)[C@@H]37)C/C5=C/C)[C@H]14` (stereo partly drawn), the Potency is 15.6 µM (active) in assay [1]; 9.35 µM (active) in [5]; 1.06 µM (active) in assay [7]; 34.3 µM (active) in [4]; 3.31 µM (active) in [8].
In the case of `CC(C)=CCc1c2c(c3occ(-c4ccc(O)c(O)c4)c(=O)c3c1O)C=CC(C)(C)O2`, the call in assay [10] and in assay [11] was inactive.
Regarding `CC1=C2CC[C@]3(C)[C@H](CC=C4[C@@H]5CC(C)(C)CC[C@@H]5C(=O)[C@H](O)[C@]43C)[C@@]2(C)C=C(O)C1=O`, the Potency in [1] is 39.2 µM (active); in assay [12], 9.41 µM (active). For the same compound, the Potency result in [2], in [3] and in assay [4] was “inactive” throughout.
As to `Oc1ccc(C2Oc3cc(O)c4c(c3[C@@H]2c2cc(O)cc(O)c2)[C@H]2C(c3ccc(O)cc3)c3c(O)cc5c(c3[C@H]2C4c2ccc(O)cc2)[C@H](c2cc(O)cc(O)c2)C(c2ccc(O)cc2)O5)cc1` (stereo partly drawn), the Potency in assay [1] is 15.6 µM (active). The Potency entry in [5], in [6], in assay [12], in assay [4] and in assay [8] was “inactive” each time. The compound was classed as inactive in [9].
Regarding `C/C=C/C(=O)C1(O)CC2CC(C(=O)O)CC(C)C2C1C1=C2C(=O)NC(=O)C2=C(CCCCC)C(C)O1` (stereo not drawn), the Potency in [1] was 49.3 µM (active); in assay [12], 5.94 µM (active). Further, the Potency result in assay [6] and in assay [7] was “inactive” throughout.
With `COc1cc(C(=O)O)ccc1NC(=O)[C@@H]1N[C@@H](CC(C)(C)C)[C@](C#N)(c2ccc(Cl)cc2F)[C@H]1c1cccc(Cl)c1F`, the Potency in [13] was 0.209 µM (active). Moreover, the Potency result in [14] is “inactive”. Also, the activity change, negative = inhibition was -14.1% in assay [15] (HiBiT) and -6.71% in [15] (Viability).
With `CCC(=O)N[C@@H](C[C@H](C)C(Cl)(Cl)Cl)C(=O)N1C(=O)C=C(OC)[C@@H]1C[C@H](C)CCl`, the Potency result in assay [1], in assay [6], in [7] and in assay [8] was “inactive” in each case.
